# According to PubChem BioAssay (NCATS):
# Results filed as inconclusive are left out. A call without a number means that no potency is given here. The source made the active and inactive calls. The call rests on the fitted dose curve; in most records, active means well fitted cell-killing curve with a large enough effect; inconclusive means small, poorly fitted or top-dose-only effect, or effect the other way; inactive means no such curve, though single readings can be large or run the other way.
# Experiment: Viability qHTS for spleen associated tyrosine kinase inhibitor (SYKi) naive MV4-11 cells (AID 1963823); further: nearly all actives have a fitted effect of over 40% in size
# Settings: MV4-11 AML viability, CellTiter-Glo luminescence, 72 h; series mostly up to 45 µM
# How it was run: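 Luminescence from CellTiter-Glo, developed 10 min at room temperature, gave viability of MV4-11 cells never exposed to SYK inhibitor. Cells (500/well) had been incubated with compounds for 72 hr under standard culture conditions.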
# Potency means the concentration at half of the fitted maximal effect.
Compound,Potency,viability (% of control)
C=C[C@@]1(C)CCC2C(=CCC3[C@]2(C)CCC[C@@]3(C)C(=O)O)C1 (some centres undefined),inactive,–
OC[C@H]1O[C@@H](OCCc2ccc(O)cc2)[C@H](O[C@@H]2OC[C@](O)(CO)[C@H]2O)[C@@H](O)[C@@H]1O,inactive,–
COC(=O)[C@H](OC(C)=O)[C@H]1C(C)(C)C(=O)[C@H]2CC3=C4CC(=O)O[C@@H](c5ccoc5)[C@]4(C)CCC3[C@@]1(C)C2=O (some centres undefined),inactive,–
COc1cc(/C=C/C(=O)OC[C@H]2O[C@@H](OC3OC=C(C(=O)O)C4C(O)CC(C)(O)C34)[C@H](O)[C@@H](O)[C@@H]2O)cc(OC)c1O (some centres undefined),inactive,–
CC(C)n1cc(-c2ccc(Oc3ccccc3)cc2)c2c(N)ncnc21,92 nM (active),–
COC1C(O)C(OC2CCC3(C)C(CCC45CCC6C7(COC(=O)C7)OC4(O)C6(C)CCC35)C2)OC(C)C1OC1OC(CO)C(OC2OC(CO)C(O)C(O)C2O)C(O)C1O (centres undefined),3900 nM (active),–
COc1cc2c(cc1NS(=O)(=O)c1ccc(Br)cc1C)n(C)c(=O)n2C,2310 nM (active),–
C[C@@H]1CC[C@]2(C(=O)O)CC[C@]3(C)C(=CCC4[C@@]5(C)C[C@@H](O)[C@H](O)[C@@](C)(CO)C5CC[C@]43C)C2[C@]1(C)O (some centres undefined),inactive,–
CC1OC(OC2C(OC3C(O[C@H]4CC[C@@]5(C)C(CC[C@]6(C)C5C(=O)CC5=C7CC(C)(C)CC(O)[C@]7(C)CC[C@]56C)C4(C)C)OC(C(=O)O)C(O)C3O)OCC(O)C2O)C(O)C(O)C1O (some centres undefined),–,77.2% [at 9.25 µM] (inactive)
CC(C)=CCC[C@](C)(O[C@@H]1O[C@H](CO)[C@@H](O)[C@H](O)[C@H]1O)[C@H]1CC[C@]2(C)[C@@H]1[C@H](O)CC1[C@@]3(C)CC[C@H](O)C(C)(C)C3[C@@H](O[C@@H]3O[C@H](CO)[C@@H](O)[C@H](O)[C@H]3O)C[C@]12C (some centres undefined),inactive,–
C=C1[C@H](OC(C)=O)[C@H]2[C@@H](OC(C)=O)C(C)C[C@]2(OC(C)=O)C(=O)[C@H](C)/C=C/C(C)(C)C(=O)[C@H](OC(=O)C(C)C)[C@H]1OC(C)=O (some centres undefined),inactive,–
COc1cccc2cc3c(c(O[C@@H]4O[C@H](CO[C@@H]5O[C@H](CO)[C@@H](O)[C@H](O)[C@H]5O)[C@@H](O)[C@H](O)[C@H]4O)c12)C(C)OC3=O (some centres undefined),inactive,–
COc1ccc(C(O[C@@H]2O[C@H](CO)[C@@H](O)[C@H](O)[C@H]2O)C(CO)Oc2ccc(/C=C/CO)cc2OC)cc1O (some centres undefined),inactive,–
COc1cc(CC(COC2OC(CO)C(O)C(O)C2O)c2cc(/C=C/CO)cc(OC)c2O)ccc1O (centres undefined),inactive,–
Cc1cc(CO)c(O)c(C(=O)CC2CC(=O)NC(=O)C2)c1,inactive,–
C=C1C(=O)O[C@@H]2C3C(=C(C)[C@@H](O)[C@@H](OC(=O)/C(=C/C)COC(C)=O)[C@@H]12)C(=O)[C@H]1O[C@@]31C (some centres undefined),2820 nM (active),–
Cc1ccc(-c2ncccn2)c(C(=O)N2C[C@H](COc3ccc(F)cn3)CC[C@H]2C)c1,inactive,–
COC(=O)C1=CO[C@@H](O[C@@H]2O[C@H](CO[C@@H]3O[C@H](COC(=O)/C=C/c4cc(OC)c(O)c(OC)c4)[C@@H](O)[C@H](O)[C@H]3O)[C@@H](O)[C@H](O)[C@H]2O)[C@@H]2C(CO)=CC[C@H]12,inactive,–
COC1=CC(=O)C[C@@H](C)[C@@]12Oc1c(Cl)c(OC)cc(OC)c1C2=O,inactive,–
C[C@@H]1O[C@@H](O[C@H]2[C@H](OC(=O)[C@]34CCC(C)(C)C[C@H]3C3=CCC5[C@@]6(C)C[C@@H](O)[C@@H](O)[C@@](C)(CO)C6[C@H](O)C[C@@]5(C)[C@]3(C)CC4)OC[C@H](O)[C@@H]2O)[C@H](O)[C@H](O)[C@H]1O[C@@H]1OC[C@@H](O)[C@H](O[C@H]2O[C@H](C)[C@@H](O)[C@H](O)[C@@H]2O)[C@H]1O (some centres undefined),–,80.2% [at 9.25 µM] (inactive)
CCc1c(-c2ccccc2)c(-c2ccccc2)nn1-c1ccccc1-c1cccc(OCC(=O)O)c1,inactive,–
CCC(C)C(=O)O[C@H]1[C@@H](OC(=O)c2ccoc2)C[C@](C)(O)[C@]23OC(C)(C)[C@H](C[C@H](OC(=O)c4ccoc4)[C@]12COC(C)=O)[C@H]3OC(C)=O (some centres undefined),inactive,–
C=C(C)[C@@H]1CCC2=CC(=O)C[C@@H](C)[C@]2(C)C1,inactive,–
C=C1C(=O)OC[C@H]2C(C(=O)O)=CC3CC(C)(C)C[C@@]132 (some centres undefined),inactive,–
